Results as given in PubChem BioAssay (Tox21).
Where “and” joins values, the source holds several entries; their conditions need not be identical. Identical values can stand only once. Records with an inconclusive call do not appear. More than one record can exist for a structure, and the calls need not agree. Calls of active or inactive are those of the source. The call rests on the fitted dose curve; in most records, active means well fitted curve in the direction sought with a large enough effect in the repeat runs; inconclusive means weak or mixed curves; inactive means no such curve, though single readings can be large; an effect the other way counts as inactive or inconclusive.

Columns and labels:
[1] = qHTS assay to identify small molecule antagonists of the glucocorticoid receptor (GR) signaling pathway - cell viability counter screen (AID 720693); further: nearly all actives have a fitted effect of over 55% in size; further: potency means the concentration at half of the fitted maximal effect
[2] = qHTS assay for identifying genotoxic compounds that show differential cytotoxicity against isogenic chicken DT40 cell lines with known DNA damage response pathways - wild type cell line (AID 743012); further: nearly all actives have a fitted effect of over 60% in size; further: potency means the concentration at half of the fitted maximal effect
Summary of the method: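 Wild type DT40, 300 cells/well, ~0.5 h settle at 37 C/5% CO2; compounds in DMSO added by pintool; 40 h at 37 C/5% CO2; CellTiter-Glo, 30 min RT; luminescence.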

[3] = qHTS assay for identifying genotoxic compounds that show differential cytotoxicity against isogenic chicken DT40 cell lines with known DNA damage response pathways - Rev3 mutant cell line (AID 743014); further: nearly all actives have a fitted effect of over 55% in size; further: potency means the concentration at half of the fitted maximal effect
[4] = qHTS assay for identifying genotoxic compounds that show differential cytotoxicity against isogenic chicken DT40 cell lines with known DNA damage response pathways - Rad54/Ku70 mutant cell line (AID 743015); further: nearly all actives have a fitted effect of over 60% in size; further: potency means the concentration at half of the fitted maximal effect
[5] = qHTS assay to identify small molecule antagonists of the androgen receptor (AR) signaling pathway - cell viability counter screen (AID 743033; further: nearly all actives have a fitted effect of over 45% in size; further: potency means the concentration at half of the fitted maximal effect)
[6] = qHTS assay to identify small molecule antagonists of the androgen receptor (AR) signaling pathway using the MDA cell line - cell viability counter screen (AID 743041; further: nearly all actives have a fitted effect of over 45% in size; further: potency means the concentration at half of the fitted maximal effect)
Summary of the method: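 Same-well cytotoxicity was assessed by CellTiter-Fluor in MDA-kb2 AR-luc cells after 16 h of compound treatment under R1881 agonism.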

[7] = target: Androgen receptor (Homo sapiens) (UniProt P10275); assay: qHTS assay to identify small molecule agonists of the androgen receptor (AR) signaling pathway using the MDA cell line (AID 743040; further: nearly all actives have a fitted effect of over 20% in size)
Summary of the method: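 Human breast carcinoma MDA-kb2 reporter cells (MMTV-luc, AR/GR elements) were treated for 16 h at 37C in 0% CO2 following a 5 h settling period. Signal was quantified by ONE-Glo luminescence.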

[8] = target: Androgen receptor (Homo sapiens) (UniProt P10275); assay: qHTS assay to identify small molecule antagonists of the androgen receptor (AR) signaling pathway using the MDA cell line (AID 743042; further: potency means the concentration at half of the fitted maximal effect; nearly all actives have a fitted effect of over 55% in size)
Summary of the method: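 MDA-kb2 breast carcinoma cells carrying MMTV-luciferase (AR/GR responsive) were co-treated with compounds and the agonist R1881 for 16 h at 37C. Inhibition read as ONE-Glo luminescence; CellTiter-Fluor fluorescence measured in parallel for cytotoxicity.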

Measured: Potency

Androgen receptor (Homo sapiens), sequence (P10275 whole entry, looked up): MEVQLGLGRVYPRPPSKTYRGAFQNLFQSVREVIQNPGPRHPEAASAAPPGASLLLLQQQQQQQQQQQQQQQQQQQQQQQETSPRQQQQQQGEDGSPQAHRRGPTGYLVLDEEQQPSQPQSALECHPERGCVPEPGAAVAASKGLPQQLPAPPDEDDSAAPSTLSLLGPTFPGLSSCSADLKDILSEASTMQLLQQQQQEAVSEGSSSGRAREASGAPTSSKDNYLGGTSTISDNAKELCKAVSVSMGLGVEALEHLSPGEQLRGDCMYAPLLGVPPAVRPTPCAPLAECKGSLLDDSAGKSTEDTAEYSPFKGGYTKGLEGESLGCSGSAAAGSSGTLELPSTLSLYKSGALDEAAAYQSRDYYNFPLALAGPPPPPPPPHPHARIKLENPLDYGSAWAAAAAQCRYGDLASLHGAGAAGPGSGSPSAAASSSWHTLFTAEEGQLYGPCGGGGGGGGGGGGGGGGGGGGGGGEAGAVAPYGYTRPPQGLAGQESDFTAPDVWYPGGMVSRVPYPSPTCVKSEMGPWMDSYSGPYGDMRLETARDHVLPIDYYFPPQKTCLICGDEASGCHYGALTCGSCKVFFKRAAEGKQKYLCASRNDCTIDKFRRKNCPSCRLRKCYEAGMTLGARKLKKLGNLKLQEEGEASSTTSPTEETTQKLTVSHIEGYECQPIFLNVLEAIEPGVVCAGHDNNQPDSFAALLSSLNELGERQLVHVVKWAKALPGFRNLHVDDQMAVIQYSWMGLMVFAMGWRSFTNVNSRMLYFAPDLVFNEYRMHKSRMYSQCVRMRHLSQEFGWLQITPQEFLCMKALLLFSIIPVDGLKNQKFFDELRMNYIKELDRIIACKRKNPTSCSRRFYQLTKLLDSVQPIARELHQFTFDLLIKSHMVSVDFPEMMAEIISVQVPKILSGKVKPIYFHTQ

OC1(c2ccc(Cl)c(C(F)(F)F)c2)CCN(CCCC(c2ccc(F)cc2)c2ccc(F)cc2)CC1
active: [1] 15.1 µM | [2] 4.22 µM | [3] 7.5 µM | [4] 5.96 µM | [5] 19 µM
inactive: [6]

O=C1C=CC(=O)N1
active: [1] 31.7 µM | [2] 6.28 µM | [3] 2.5 µM | [4] 5.59 µM | [5] 22.5 µM | [6] 55.9 µM | [8] 31.4 µM
inactive: [7]

CC(=O)OCC(C)OC(C)=O (stereo not drawn)
not listed: [7] | [8]
inactive: all other assays above

Cc1c(C)c2c(c(C)c1O)CCC(C)(COc1ccc(CC3SC(=O)NC3=O)cc1)O2 (stereo not drawn)
inactive and 24.5 µM (active): [5]
inactive: [1] | [7] | [6]
active: [2] 10.6 µM and 17.2 µM | [3] 26.6 µM and 15.4 µM | [4] 10.6 µM and 24.3 µM

Oc1ccc(Cl)cc1Sc1cc(Cl)ccc1O
active: [1] 16.9 µM and 19.5 µM | [2] 10.6 µM and 30.6 µM | [3] 11.9 µM and 19.3 µM | [4] 16.8 µM and 24.3 µM | [5] 21.3 µM and 13.8 µM | [6] 29.8 µM and 61 µM

CCCCCCCCCCCCCCCCCC[N+](C)(C)Cc1ccccc1
inactive: [7]
active: [1] 19.7 µM | [2] 0.978 µM | [3] 0.777 µM | [4] 0.871 µM | [5] 19.7 µM | [6] 17.4 µM | [8] 12.3 µM

CC/C(=C(\c1ccc(O)cc1)c1ccc(OCCN(C)C)cc1)c1ccccc1
active: [1] 24.6 µM | [2] 2.74 µM | [3] 0.434 µM | [4] 1.09 µM | [5] 15.5 µM
inactive: [7] | [6]

C[C@@H](NCCCc1cccc(C(F)(F)F)c1)c1cccc2ccccc12
active: [1] 13.4 µM | [2] 5.31 µM | [3] 5.96 µM | [4] 5.96 µM | [5] 19 µM
inactive: [7] | [6]

CSc1ccc(C(=O)c2[nH]c(=O)[nH]c2C)cc1
not listed: [7] | [8]
inactive: all other assays above

CCCCCOC(=O)CCCC
not listed: [7] | [8]
inactive: all other assays above

O=[N+]([O-])c1cc(Cl)c(Cl)c(Cl)c1Cl
not listed: [7] | [8]
inactive: all other assays above

O=C(Oc1cccc2cccnc12)c1ccccc1
inactive: [1]
active: [2] 2.66 µM | [3] 2.98 µM | [4] 6.68 µM | [5] 7.56 µM | [6] 6.99 µM

On1ccccc1=S
active: [2] 0.215 µM | [3] 0.215 µM | [4] 0.215 µM | [5] 0.385 µM | [6] 0.959 µM
inactive: [1]

[O-][n+]1ccccc1SSc1cccc[n+]1[O-]
active: [2] 0.0596 µM | [3] 0.0668 µM | [4] 0.0841 µM | [5] 0.169 µM | [8] 1.19 µM
inactive: [1] | [7]

CCCCCCCCCCCCCCCCCC[N+](C)(C)C
active: [1] 24.6 µM | [2] 2.74 µM | [3] 1.37 µM | [4] 2.74 µM | [5] 43.8 µM | [6] 48.7 µM | [8] 24.4 µM
inactive: [7]

COc1cc(-c2ccc(N=C=O)c(OC)c2)ccc1N=C=O
inactive: [1] | [2] | [3] | [5]

CNc1ccc(O)cc1
active: [1] 54.8 µM | [2] 7.68 µM | [3] 6.1 µM | [5] 38.8 µM | [6] 61 µM

CCCCCCCC[N+](CCCCCCCC)(CCCCCCCC)CCCCCCCC
active: [1] 7.75 µM | [2] 2.43 µM | [3] 1.37 µM | [4] 1.37 µM | [5] 0.308 µM | [6] 4.32 µM

Nc1ccccc1O
inactive: [1] | [5]
active: [2] 7.59 µM | [3] 6.77 µM | [4] 5.38 µM | [6] 53.8 µM

Fc1ccc(C(c2ccc(F)cc2)N2CCN(C/C=C/c3ccccc3)CC2)cc1
inactive: [1] | [6]
active: [2] 10.6 µM | [3] 13.3 µM | [4] 11.9 µM

CC(NN)c1ccccc1 (stereo not drawn)
not listed: [7] | [8]
inactive: all other assays above

CCC1=C[C@@H]2CN(C1)Cc1c([nH]c3ccccc13)[C@@](C(=O)OC)(c1cc3c(cc1OC)N(C)[C@H]1[C@@](O)(C(=O)OC)[C@H](OC(C)=O)[C@]4(CC)C=CCN5CC[C@]31[C@@H]54)C2
inactive: [1] | [5] | [6]
active: [2] 0.075 µM | [3] 0.0841 µM | [4] 0.119 µM
